Measured values as given in PMC5540273 (PLoS ONE, 2017).

Key:
Conditions in all cases: concentration: 1 μM, replicates: in singlicate; n = 1
[1] = system: T1, AMPK-alpha2
T1 construct: gene PRKAA2

[2] = system: ANKK1
[3] = system: T2, ARK5
T2 construct: gene NUAK1

[4] = system: T3, ASK1
T3 construct: gene MAP3K5

[5] = system: T4, ASK2
T4 construct: gene MAP3K6

[6] = system: AURKA
[7] = system: AURKB
[8] = system: AURKC
[9] = system: AXL
[10] = system: T5, BIKE
T5 construct: gene BMP2K
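Further: KINOMEscan kinase panel screen.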

| Structure (SMILES) | %Inh [1] [%] | %Inh [2] [%] | %Inh [3] [%] | %Inh [4] [%] | %Inh [5] [%] | %Inh [6] [%] | %Inh [7] [%] | %Inh [8] [%] | %Inh [9] [%] | %Inh [10] [%] |
| --- | --- | --- | --- | --- | --- | --- | --- | --- | --- | --- |
| O=C(NCCNc1ccnc(Nc2ccc(F)cc2)n1)c1cc2ccccc2s1 [GSK1379874] | 0 | 0 | 0 | 1 | 0 | 11 | 0 | 32 | 10 | 0 |
| O=c1cc(N2CCOCC2)nc2n(Cc3cccc(C(F)(F)F)c3)ccn12 [GSK2297543] | 0 | 5 | 0 | 0 | 0 | 13 | 0 | 4 | 18 | 18 |
| CCn1cnc2c(N)ncnc21 [GW345098] | 0 | 0 | 0 | 15 | 0 | 4 | 6 | 4 | 0 | 5 |
| Cc1nnc(-c2ccc3occ(-c4ccc(C(C)O)cc4)c3c2)o1 (centres unmarked) | 14 | 3 | 35 | 0 | 11 | 13 | 27 | 23 | 3 | 18 |
| Cn1cc(-c2ccc3c(c2)CCN3C(=O)Cc2ccccc2Cl)c2c(N)ncnc21 [GSK2608885] | 30 | 4 | 94 | 0 | 0 | 98 | 86 | 74 | 94 | 23 |
